For part of these data: Potency and affinity values are given separately.

One test relates to Staphylococcus aureus. Description: Antibacterial activity against Staphylococcus aureus MRSA ATCC 43300 (CO-ADD:GP_020); MIC in CAMBH media using NBS plates, by Resazurin F(560/590). It counts as functional. Particulars: Concentration 20 uM, ASSAY_TEST Inhibition of Bacterial Growth, detection method Resazurin, Fluorescence (ex560/em590), MEDIA CAMHB, plate type 384well, CORNING #3640, time 18 hr.

The subject of the next test is Acinetobacter baumannii. Description: Antibacterial activity against Acinetobacter baumannii ATCC 19606 (CO-ADD:GN_034); MIC in CAMBH media using NBS plates, by Resazurin F(560/590). It counts as functional. To be noted: Concentration 20 uM, ASSAY_TEST Inhibition of Bacterial Growth, detection method Resazurin, Fluorescence (ex560/em590), MEDIA CAMHB, plate type 384well, CORNING #3640, time 18 hr.

A further test concerns Escherichia coli. Briefly: Antibacterial activity against Escherichia coli ATCC 25922 (CO-ADD:GN_001); MIC in CAMBH media using NBS plates, by Resazurin F(560/590). It counts as functional. To be noted: Concentration 20 uM, ASSAY_TEST Inhibition of Bacterial Growth, detection method Resazurin, Fluorescence (ex560/em590), MEDIA CAMHB, plate type 384well, CORNING #3640, time 18 hr.

The test system of another test is Klebsiella pneumoniae. Particulars: Concentration 20 uM; ASSAY_TEST Inhibition of Bacterial Growth; detection method Absorption (OD600); MEDIA CAMHB; plate type 384well; NBS; CORNING #3640; time 18 hr.
A further test relates to Candida albicans. To be noted: 20 µM.
For a further test, the system named is Cryptococcus neoformans. To be noted: Concentration 20 uM; ASSAY_TEST Inhibition of Fungal Growth; detection method Resazurin; Absorption (OD600-OD570); plate type 384well; NBS; CORNING #3640.

For `O=c1nc2onnc2c(/C=N\O)[nH]1`, the Inhibition in the test on Staphylococcus aureus is 11.4%; in the test on Acinetobacter baumannii it was -9.04%; with Escherichia coli it was 10.25%; with Klebsiella pneumoniae, 15.41%; with Candida albicans, -0.67%; in the test with Cryptococcus neoformans, -3.06%.
On to `Cn1c2c(sc1=O)CCC2`, for which the Inhibition with Staphylococcus aureus was 14.81%; in the test on Acinetobacter baumannii, -10.92%; in the test on Escherichia coli, 5.93%; in the test with Klebsiella pneumoniae, 16.07%; in the test on Candida albicans, 2.06%; in the test on Cryptococcus neoformans, -0.94%.
With `COc1ccc([N+](=O)[O-])cc1NC(=O)N(C)Cc1ccco1`, the Inhibition in the test with Staphylococcus aureus was 9.28%; in the test with Acinetobacter baumannii, 17.46%; in the test on Escherichia coli it was 6.67%; in the test on Klebsiella pneumoniae it was 14.11%; with Candida albicans, -1.23%; in the test on Cryptococcus neoformans, -10.86%.
`NC1=NC(Nc2ccccc2)=NC(c2ccccc2)N1` (stereo unspecified): the Inhibition is 10.62% in the test on Staphylococcus aureus; 4% with Acinetobacter baumannii; 5.99% in the test with Escherichia coli; 5.54% with Klebsiella pneumoniae; 6.21% in the test on Candida albicans; -14.92% in the test with Cryptococcus neoformans.
As for `CNc1nc(SC)n(C)c(=O)c1N=O`, the Inhibition in the test with Staphylococcus aureus is 10.57%; in the test with Acinetobacter baumannii, -4.07%; in the test on Escherichia coli it was 13.38%; in the test on Klebsiella pneumoniae, 9.07%; in the test with Candida albicans, -3.41%; with Cryptococcus neoformans it was -15.4%.
Regarding `Cc1c(Cl)cccc1Nc1ncccc1C(=O)OCC(O)CO` (stereo unspecified) [CLONIXERIL], the Inhibition in the test with Staphylococcus aureus is 16.87%; with Acinetobacter baumannii, 6.56%; in the test on Escherichia coli, -0.19%; in the test with Klebsiella pneumoniae, 9.09%; with Candida albicans it was -1.76%; in the test on Cryptococcus neoformans, -6.15%.
Regarding `COc1ccc(/C(C#N)=C/c2ccccn2)cc1`, the Inhibition is 30.75% in the test on Staphylococcus aureus; -12.49% with Acinetobacter baumannii; 21.69% in the test on Escherichia coli; 10.64% with Klebsiella pneumoniae; 7.54% with Candida albicans; 8.53% in the test on Cryptococcus neoformans.
With `Oc1nccc(SCc2ccc(Cl)cc2Cl)n1`, the Inhibition was 9.05% in the test with Staphylococcus aureus; 6.51% in the test with Acinetobacter baumannii; 5.78% in the test on Escherichia coli; 11.54% with Klebsiella pneumoniae; 6.12% in the test with Candida albicans; -13.08% in the test with Cryptococcus neoformans.
In the case of `C=CCOC(=O)/C=C\C(=O)NC(N)=O`, the Inhibition was 5.08% with Staphylococcus aureus; -11.84% in the test on Acinetobacter baumannii; 0.88% in the test on Escherichia coli; 29.86% in the test on Klebsiella pneumoniae; 7.76% in the test with Candida albicans; 0.75% in the test on Cryptococcus neoformans.
As for `Oc1ccc2c(ccc3[nH]cnc32)c1`, the Inhibition in the test with Staphylococcus aureus is 7.97%; with Acinetobacter baumannii it was -12.34%; in the test with Escherichia coli, 17.76%; in the test with Klebsiella pneumoniae, 18.56%; in the test on Candida albicans, -0.43%; in the test with Cryptococcus neoformans, -9.86%.
In the case of `O=[N+]([O-])c1cccc(/C=C/c2ccccn2)c1`, the Inhibition is 0.18% in the test on Staphylococcus aureus; -2.22% in the test on Acinetobacter baumannii; 10.58% with Escherichia coli; 8.63% with Klebsiella pneumoniae; 0.08% in the test with Candida albicans; -13.12% in the test on Cryptococcus neoformans.
As for `Nc1nc(N)c(/C=N/c2ccc(Br)cc2)c(Nc2ccc(Br)cc2)n1`, the Inhibition with Staphylococcus aureus is -2.53%; with Acinetobacter baumannii, -11.54%; with Escherichia coli, 5.75%; in the test on Klebsiella pneumoniae it was -1.66%; with Candida albicans, -1.08%; in the test with Cryptococcus neoformans, 1.82%.
For the compound `Cc1ccc2c(c1)sc1nncn12`, the Inhibition is 15.32% in the test with Staphylococcus aureus; -15.79% in the test with Acinetobacter baumannii; 12.68% in the test with Escherichia coli; 5.69% with Klebsiella pneumoniae; -0.75% with Candida albicans; -11.46% in the test on Cryptococcus neoformans.
Consider `Cc1ccc(-n2nnnc2-c2cccnc2)cc1`, for which the Inhibition in the test on Staphylococcus aureus is 21.74%; in the test with Acinetobacter baumannii, -2.15%; in the test on Escherichia coli, 12.35%; in the test on Klebsiella pneumoniae it was 4.8%; in the test on Candida albicans, -0.65%; in the test with Cryptococcus neoformans, -9.13%.
Turning to `CCOC(=O)c1c(N)ssc1=S`, the Inhibition in the test on Staphylococcus aureus is 5.44%; in the test on Acinetobacter baumannii, 2.94%; with Escherichia coli it was -3.33%; with Klebsiella pneumoniae, 23.27%; in the test on Candida albicans, 10.5%; in the test on Cryptococcus neoformans, -3.18%.
As for `COc1cc(/C=C2\CCOC2=O)cc(OC)c1OC`, the Inhibition with Staphylococcus aureus is 4.75%; in the test on Acinetobacter baumannii it was 13.86%; with Escherichia coli, 8.29%; with Klebsiella pneumoniae it was 12.15%; in the test on Candida albicans, 2.88%; in the test with Cryptococcus neoformans it was -2.47%.
In the case of `O=C1CCC(c2ccccc2)(c2ccccc2)CC1`, the Inhibition in the test on Staphylococcus aureus was -6.5%; in the test on Acinetobacter baumannii it was -6.38%; with Escherichia coli it was 1.3%; in the test with Klebsiella pneumoniae it was -0.79%; in the test on Candida albicans it was -1.35%; in the test on Cryptococcus neoformans, -9.68%.
Regarding `Cc1ccc([N+](=O)[O-])cc1NC(=O)Nc1cccc(F)c1`, the Inhibition in the test with Staphylococcus aureus is 33.45%; in the test with Acinetobacter baumannii it was -10.69%; in the test on Escherichia coli, 8.59%; in the test with Klebsiella pneumoniae it was 12.62%; with Candida albicans, 18.3%; in the test with Cryptococcus neoformans, -9.48%.
For the compound `COCC(O)Cn1ccnc1[N+](=O)[O-]` (stereo unspecified) [MISONIDAZOLE], the Inhibition in the test on Staphylococcus aureus is -3.32%; in the test on Acinetobacter baumannii, 6.49%; with Escherichia coli it was 6.97%; with Klebsiella pneumoniae, 11.9%; in the test with Candida albicans, 1.35%; in the test with Cryptococcus neoformans it was -12.64%.
`Cc1ccc(NC(=O)NNC(=O)CSC2CCc3ccccc32)c(C)c1` (stereo unspecified): the Inhibition in the test with Staphylococcus aureus is 19.06%; with Acinetobacter baumannii it was 5.57%; in the test on Escherichia coli, 0.84%; in the test with Klebsiella pneumoniae, 5.08%; in the test with Candida albicans it was 2.67%; with Cryptococcus neoformans, -10.98%.
In the case of `c1ccc2cc(OCCOCCOc3ccc4ccccc4c3)ccc2c1`, the Inhibition in the test on Staphylococcus aureus was 11.38%; with Acinetobacter baumannii, 0.36%; in the test with Escherichia coli, 5.4%; with Klebsiella pneumoniae, 11.21%; in the test with Candida albicans it was 5.37%; with Cryptococcus neoformans, -6.02%.
Turning to `Nc1n[nH]c(-c2ccccc2)n1`, the Inhibition with Staphylococcus aureus is 11.8%; in the test on Acinetobacter baumannii, -13.69%; in the test with Escherichia coli it was 16.83%; with Klebsiella pneumoniae it was 8.63%; in the test on Candida albicans, -1.64%; in the test on Cryptococcus neoformans, -8.71%.
Consider `CCC(C)n1c(C)cc(=O)n1C(C)CC` (stereo unspecified), for which the Inhibition with Staphylococcus aureus was 2.1%; in the test on Acinetobacter baumannii, -5.44%; with Escherichia coli, -0.28%; in the test with Klebsiella pneumoniae it was 0.77%; in the test on Candida albicans, -0.29%; in the test with Cryptococcus neoformans, -4.99%.
For `O=C1CSCc2nc3ccccc3n21`, the Inhibition with Staphylococcus aureus was 4.29%; in the test on Acinetobacter baumannii, -8.34%; in the test with Escherichia coli it was 5.14%; in the test with Klebsiella pneumoniae, 18.88%; in the test with Candida albicans, 1.65%; with Cryptococcus neoformans, -7.32%.
As for `CCOC(=O)Nc1c2ccccc2nc2ccccc12`, the Inhibition with Staphylococcus aureus is 6.28%; in the test with Acinetobacter baumannii, -11.12%; with Escherichia coli, 4.72%; in the test on Klebsiella pneumoniae it was 16.5%; in the test on Candida albicans it was 2.36%; in the test on Cryptococcus neoformans, -13.98%.
Consider `CC(C)Oc1ccc(C(=O)O)cc1`, for which the Inhibition was 3.26% in the test with Staphylococcus aureus; -8.45% with Acinetobacter baumannii; 5.58% with Escherichia coli; 15.4% in the test on Klebsiella pneumoniae; 24.9% in the test with Candida albicans; -0.99% with Cryptococcus neoformans.

The record behind these values is ChEMBL document CHEMBL4296182, “CO-ADD screening of NIH NCI Diversity Set V”.
